Results from PubChem BioAssay (NCI).
Compounds without any hit were thinned out: in the full panel of roughly 83,000, 20% have a hit.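 In brief: 96-well plates, 48 h treatment, single concentration, percent growth endpoint.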 Values without a mark were called inactive. Calls of active or inactive are those of the source. The calls were made as follows: active = growth percent below 10; inactive = the rest.

Experiments:
Experiment in all cases: NCI-60 one-dose screen, 48 h (100 = growth as untreated, 0 = no growth, -100 = all killed)
Details in all cases: 10 µM unless noted
[1] = tested on: HCT-15 colon
[2] = tested on: HT29 colon
[3] = tested on: SNB-75 CNS
[4] = tested on: SNB-19 CNS
[5] = tested on: U251 CNS
[6] = tested on: PC-3 prostate
[7] = tested on: LOX IMVI melanoma
[8] = tested on: SK-MEL-28 melanoma
[9] = tested on: SK-MEL-2 melanoma
[10] = tested on: EKVX NSCLC
[11] = tested on: SN12C renal
[12] = tested on: UO-31 renal
[13] = tested on: TK-10 renal
[14] = tested on: ACHN renal
[15] = tested on: CAKI-1 renal
[16] = tested on: A498 renal
[17] = tested on: CCRF-CEM leukemia
[18] = tested on: MOLT-4 leukemia
[19] = tested on: UACC-62 melanoma

SMILES	growth [1]	growth [2]	growth [3]	growth [4]	growth [5]	growth [6]	growth [7]	growth [8]	growth [9]	growth [10]	growth [11]	growth [12]	growth [13]	growth [14]	growth [15]	growth [16]	growth [17]	growth [18]	growth [19]
O=C1NC(=O)C(c2ccc(Cl)cc2Cl)N1 (stereo unspecified)	108%	106%	92.7%	97.1%	103%	104%	104%	112%	110%	113%	104%	73.2%	98.1%	110%	100%	96.6%	93.2%	94.3%	
COc1cc(-c2nn(C)nc2-c2cc3ccccc3s2)cc(OC)c1OC	16.9%	-1.21% (active)	48.1%	26.7%	20.9%	21.9%		57.6%	32.9%	43.6%	42.3%	40.4%	65%	43.2%	43.6%	1.32% (active)	17.5%	11.7%	26%
CCCCn1c(-c2ccc(C(=O)O/N=C(\N)c3ccc4c(c3)OCO4)cc2)nc(-c2ccccc2)c1-c1ccccc1	19.4%	19.7%	-15.4% (active)	58.8%	45%	42.5%	-72.5% (active)	76.9%		51.8%	39.3%	-62.3% (active)	37.1%	-85.8% (active)	11.5%		-30% (active)	7.23% (active)	67.9%
COc1cc(-c2nc3ccccc3[nH]2)ccc1OCC(=O)N=Nc1c(O)[nH]c2ccc(Cl)cc12	77.4%	-59% (active)	-88.4% (active)	-93.1% (active)	-95% (active)	-73% (active)	-97.1% (active)	-65.4% (active)	-47.4% (active)		-73.4% (active)	104%	-7.25% (active)	31.4%	-66.4% (active)	81.8%	-46.7% (active)	-45.1% (active)	-64.3% (active)
